Measurements published in the supplement of paper PMC10981050.
Values joined by “and” are separate entries in the source; they are usually repeats but may differ in a detail not shown here. Equal values may be shown once. Where a name gives a salt, the structure may show the parent alone.

Assays:
Assay in all cases: cell viability relative to vehicle control; higher = less cytotoxic
Conditions in all cases: 10 µM
K562 = system: K562
Method in brief: (§1)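 Mutant clones made by CRISPR editing and their isogenic wild-type counterparts, from four leukaemia lines, were exposed to a single 10 µM dose of each library compound for 48 h. The supernatant was then removed and CellTiter-Glo luminescence was read. Viability was reported as percent of the on-plate vehicle control.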

MARIMO = system: MARIMO
Method in brief: as §1

MOLM14 = system: MOLM14
Method in brief: as §1

OCI-AML2 = system: OCI-AML2
Method in brief: as §1

Row | SMILES | cell viability (K562; SRSF2 genotype: SRSF2 P95H/wt) | cell viability (K562; SRSF2 genotype: SRSF2 wt/wt) | cell viability (MARIMO; SRSF2 genotype: SRSF2 P95H/wt) | cell viability (MARIMO; SRSF2 genotype: SRSF2 wt/wt) | cell viability (MOLM14; SRSF2 genotype: SRSF2 P95H/wt) | cell viability (MOLM14; SRSF2 genotype: SRSF2 wt/wt) | cell viability (OCI-AML2; SRSF2 genotype: P95H/wt) | cell viability (OCI-AML2; SRSF2 genotype: wt/wt)
1 | O=C(O)c1ccc(Br)c(O)c1 [4-Bromo-3-hydroxybenzoic acid] | 105% and 104% | 104% | 100% | 110% | 100% | 107% | 99.3% | 108%
2 | CCCCN1CCCC[C@H]1C(=O)Nc1c(C)cccc1C [Levobupivacaine HCl] | 82.7% and 79.1% | 80.2% | 82.3% | 85.1% | 83.5% | 88.7% | 82.3% | 90.8%
3 | Cn1cnc2c(F)c(Nc3ccc(Br)cc3F)c(C(=O)NOCCO)cc21 | 84.2% and 92.4% | 79.5% | 41% | 38.6% | 45.8% | 28.9% | 39.5% | 42.5%
4 | COc1ccccc1N1CCN(CCN2C(=O)CC3(CCCC3)CC2=O)CC1 [BMY 7378 Dihydrochloride] | 98.9% and 100% | 91.1% | 95.3% | 106% | 99.9% | 95.2% | 89.4% | 105%
5 | COc1cc(/C=C/C(=O)N2CCN(CC(=O)N3CCCC3)CC2)cc(OC)c1OC [Cinepazide maleate] | 102% and 105% | 99.2% | 99.5% | 106% | 106% | 105% | 106% | 108%
6 | COc1cc2ncnc(Nc3ccc(F)c(Cl)c3)c2cc1NC(=O)/C=C/CN1CCCCC1 | 63.7% and 73.8% | 87.8% | 55.2% | 58.2% | 26.9% | 54.4% | 20.2% | 37.2%
7 | CC(=O)Oc1cc2c(s1)CCN(C(C(=O)C1CC1)c1ccccc1F)C2 (stereo not drawn) [Prasugrel (Effient)] | 26.1% and 36.8% | 32.7% | 9.74% | 14.8% | 23.1% | 6.67% | 20.9% | 23.1%
8 | COc1cc(Nc2c(C#N)cnc3cc(OCCCN4CCN(C)CC4)c(OC)cc23)c(Cl)cc1Cl [Bosutinib (SKI-606)] | 2.19% and 3.5% | 3.73% | 38.5% | 37.6% | 7.61% | 11.1% | 1.53% | 7.73%
9 | CC(=O)OC1CC2(C)C(CC(O)C3C4(C)CCC(O)C(C)C4CCC32C)C1=C(CCC=C(C)C)C(=O)O (stereo not drawn) [Fusidine] | 96.3% and 99.9% | 89.4% | 97.5% | 98% | 98.9% | 96.8% | 94.2% | 99.2%
10 | COCCCOc1ccnc(C[S+]([O-])c2nc3ccccc3[nH]2)c1C (stereo not drawn) [Rebeprazole sodium] | 95.2% and 93.6% | 101% | 104% | 106% | 95.6% | 102% | 97.4% | 113%
11 | CN(CCOc1ccc(CC2SC(=O)NC2=O)cc1)c1ccccn1 (stereo not drawn) [Rosiglitazone HCl] | 100% and 101% | 97.4% | 102% | 115% | 103% | 109% | 102% | 105%
12 | CCC(=O)N1CCN(c2ccc(-n3c(=O)ccc4cnc5ccc(-c6cnc7ccccc7c6)cc5c43)cc2C(F)(F)F)CC1 [Torin 1] | 46.8% and 45.3% | 46.4% | 64.6% | 61.4% | 39.8% | 36.2% | 41.5% | 39.9%
13 | O=C1c2c(O)cc(O)cc2O[C@H](c2cc(O)c(O)c(O)c2)[C@H]1O [Dihydromyricetin (Ampeloptin)] | 111% and 107% | 114% | 112% | 110% | 110% | 107% | 112% | 107%
14 | CCCCc1nc2cc(/C=C/C(=O)NO)ccc2n1CCN(CC)CC [SB939 (Pracinostat)] | 1.57% and 13.7% | 4.32% | 9.81% | 13.9% | 1.19% | 0.63% | 4.26% | 6.25%
15 | Fc1ccc(Cn2c(Cl)nc3ccccc32)cc1 [2-Chloro-1-(4-fluorobenzyl)benzimidazole] | 77.4% and 80.8% | 86.5% | 64.6% | 64.5% | 77.2% | 84% | 28.5% | 36.5%
16 | CC1(C)O[C@H]2CC(=O)OC[C@]23[C@H]2CC[C@@]4(C)[C@H](c5ccoc5)OC(=O)[C@H]5O[C@]54[C@]2(C)C(=O)C[C@@H]13 [Limonin] | 98% and 110% | 109% | 97.3% | 109% | 102% | 109% | 111% | 102%
17 | O=c1[nH]cnc2c1ncn2[C@@H]1O[C@H](CO)[C@@H](O)[C@H]1O [Inosine] | 114% and 107% | 121% | 102% | 118% | 99.7% | 111% | 98.3% | 114%
18 | C=C1CCC2C(C)(COC(=O)CCC(=O)O)C(OC(=O)CCC(=O)O)CCC2(C)C1C=CC1=CCOC1=O (stereo not drawn) [Dehydroandrographolide Succinate] | 114% and 108% | 111% | 101% | 101% | 109% | 107% | 106% | 105%
19 | CN1CCN(S(=O)(=O)c2ccc(-c3cnc(N)c(C(=O)Nc4cccnc4)n3)cc2)CC1 | 72.1% and 61.7% | 73.6% | 76.7% | 114% | 40.6% | 42.1% | 30% | 63.3%
20 | Cc1nccn1CC1CCc2c(c3ccccc3n2C)C1=O (stereo not drawn) [Ondansetron Hydrochloride Dihydrate] | 95.8% and 94.2% | 91.5% | 95.9% | 108% | 97.4% | 97.4% | 88.6% | 99.1%
21 | COc1cn(-c2ccc(-n3cccn3)cc2F)nc(-c2ccnn2-c2ccccc2)c1=O | 103% and 105% | 99.9% | 97.5% | 113% | 107% | 107% | 106% | 117%

Row | SMILES | cell viability (K562; SRSF2 genotype: SRSF2 P95H/wt) | cell viability (K562; SRSF2 genotype: SRSF2 wt/wt) | cell viability (MARIMO; SRSF2 genotype: SRSF2 P95H/wt) | cell viability (MARIMO; SRSF2 genotype: SRSF2 wt/wt) | cell viability (MOLM14; SRSF2 genotype: SRSF2 P95H/wt) | cell viability (MOLM14; SRSF2 genotype: SRSF2 wt/wt) | cell viability (OCI-AML2; SRSF2 genotype: P95H/wt) | cell viability (OCI-AML2; SRSF2 genotype: wt/wt)
22 | CN(C)Cc1cccc(N=C(c2ccccc2)c2c(O)[nH]c3cc(C(N)=O)ccc23)c1 | 80.6% and 81.5% | 78.9% | 72.2% | 83.8% | 11% | 15.9% | 23.9% | 31.1%
23 | CCCCCCCCCCCC1=C(O)C(=O)C=C(O)C1=O [Embelin] | 91.7% and 88.2% | 85.5% | 90.3% | 98.8% | 90.9% | 91.9% | 89.3% | 94.6%
24 | CCN1CCC[C@H]1CNC(=O)c1cc(S(N)(=O)=O)ccc1OC [Levosulpiride (Levogastrol)] | 101% and 103% | 108% | 111% | 104% | 109% | 107% | 104% | 93.6%
25 | CC(C)(C)c1cc(O)ccc1O | 99.8% and 100% | 93.8% | 21.6% | 0.51% | 48% | 54.4% | 37.9% | 29.7%
26 | CC(C)COc1ccc(CNC(=O)N(Cc2ccc(F)cc2)C2CCN(C)CC2)cc1 [Pimavanserin] | 0.6% and 0.64% | 0.75% | 2.06% | 4.09% | 0.25% | 0.22% | 0.22% | 1.2%
27 | O=C1c2ccccc2-c2n[nH]c3cccc1c23 | 95% and 105% | 95.8% | 72.3% | 72% | 45% | 33.1% | 53.1% | 48.7%
28 | CC(C)=CCC/C(C)=C/CC/C(C)=C/CC/C=C(\C)CC/C=C(\C)CCC=C(C)C [Squalene] | 101% and 105% | 99.6% | 111% | 105% | 101% | 101% | 110% | 108%
29 | O=C(O)/C=C/c1ccc(O)c(O)c1 [Caffeic acid] | 99.1% and 100% | 94.3% | 94.2% | 105% | 97.7% | 101% | 76.2% | 92.7%
30 | CCN(CC)CCOC(=O)c1ccc(N)cc1 [Procaine] | 100% and 99% | 102% | 99.6% | 108% | 107% | 105% | 104% | 101%
31 | CNCCC(Oc1ccc(C(F)(F)F)cc1)c1ccccc1 (stereo not drawn) [Fluoxetine HCl] | 75.2% and 82.5% | 88.8% | 63.5% | 75.2% | 68.8% | 81.6% | 63.1% | 74.1%
32 | Cc1cnc(NC(=O)Nc2cc(Br)c(C)cc2OC[C@@H]2CNCCO2)cn1 | 8.35% and 7.58% | 8.76% | 20.6% | 8.01% | 10.8% | 6.96% | 12.8% | 12.1%
33 | COC(=O)CCC(=O)CN [Methyl Aminolevulinate Hydrochloride] | 94.6% and 91.5% | 99% | 92.2% | 94.4% | 95% | 97.2% | 93.9% | 102%
34 | CSCC[C@H](NC(=O)[C@H](CC(C)C)NC(=O)[C@H](Cc1c[nH]c2ccccc12)NC(=O)[C@H](CCC(N)=O)NC(=O)[C@@H](NC(=O)[C@H](Cc1ccccc1)NC(=O)[C@H](CC(=O)O)NC(=O)[C@H](CCC(N)=O)NC(=O)[C@H](C)NC(=O)[C@H](CCCNC(=N)N)NC(=O)[C@H](CCCNC(=N)N)NC(=O)[C@H](CO)NC(=O)[C@H](CC(=O)O)NC(=O)[C@H](CC(C)C)NC(=O)[C@H](Cc1ccc(O)cc1)NC(=O)[C@H](CCCCN)NC(=O)[C@H](CO)NC(=O)[C@H](Cc1ccc(O)cc1)NC(=O)[C@H](CC(=O)O)NC(=O)[C@H](CO)NC(=O)[C@@H](NC(=O)[C@H](Cc1ccccc1)NC(=O)[C@@H](NC(=O)CNC(=O)[C@H](CCC(N)=O)NC(=O)[C@H](CO)NC(=O)[C@@H](N)Cc1cnc[nH]1)[C@@H](C)O)[C@@H](C)O)C(C)C)C(=O)N[C@@H](CC(N)=O)C(=O)N[C@H](C(=O)O)[C@@H](C)O [Glucagon HCl] | 113% and 109% | 113% | 107% | 104% | 102% | 108% | 103% | 109%
35 | COc1ccc(C[C@@H]2c3cc(OC)c(OC)cc3CC[N@+]2(C)CCC(=O)OCCCCCOC(=O)CC[N@@+]2(C)CCc3cc(OC)c(OC)cc3[C@H]2Cc2ccc(OC)c(OC)c2)cc1OC [Cisatracurium besylate (Nimbex)] | 93.3% and 95.8% | 92.4% | 79% | 94% | 70.7% | 93% | 99.5% | 111%
36 | CCCCCCCCC/C(=C\C1=C(C)C(=O)C(OC)=C(OC)C1=O)C(=O)O | 106% and 100% | 99.4% | 112% | 105% | 94.2% | 102% | 108% | 107%
37 | CC1(C)S[C@@H]2[C@H](NC(=O)Cc3ccccc3)C(=O)N2[C@H]1C(=O)O [Penicillin G Sodium] | 100% and 92% | 99.5% | 98.5% | 107% | 96.9% | 103% | 91.9% | 109%
38 | Nc1ncnc2c1ncn2C(C=O)OC(C=O)CO (stereo not drawn) [Adenosine Dialdehyde (ADOX)] | 67.4% and 74.4% | 69.3% | 60.7% | 59.4% | 25.3% | 14.5% | 40.4% | 42.5%
39 | O=C(Nc1c(Cl)cncc1Cl)c1ccc(OC(F)F)c(OCC2CC2)c1 [Roflumilast (Daxas)] | 96.8% and 106% | 105% | 116% | 114% | 105% | 109% | 103% | 96%
40 | Cc1ccc(C(C)C)cc1O [Carvacrol] | 100% and 101% | 98.7% | 95.5% | 99% | 99% | 100% | 92.8% | 100%
41 | C[C@@H](c1ccc2nccn2c1)n1nnc2ncc(-c3cnn(C)c3)nc21 [Savolitinib(AZD6094, HMPL-504)] | 94.1% and 97.5% | 104% | 94.3% | 91% | 96.6% | 97.2% | 90.3% | 96.5%
